Assay [1] can be described thus: compound effects on lung adenocarcinoma cell viability – A549, calcein-AM fluorescence, 48 h, basal, profiling panel (AID 1162). Further: test concentration not given here. Conditions: higher = more signal.
Assay [2] can be described thus: compound effects on differentiated 3T3-L1 adipocyte viability – cell-based, 3T3-L1 adipocytes, calcein-AM fluorescence, 48 h, basal, profiling panel (AID 1163). Further: test concentration not given here. Conditions: 3T3-L1 adipocytes viability, higher = more signal.
Assay [3] can be described thus: compound effects on hepatocellular carcinoma cell viability – HepG2, calcein-AM fluorescence, 48 h, basal, profiling panel (AID 1164). Further: test concentration not given here. Conditions: higher = more signal.
Assay [4] can be described thus: compound effects on multiple myeloma cell viability – MM1S, calcein-AM fluorescence, 48 h, basal, profiling panel (AID 1165). Further: test concentration not given here. Conditions: higher = more signal.
Assay [5] is described as follows: calcein-AM signal in unstimulated myeloma cells – cell-based, calcein-AM fluorescence, 48 h, PK04 Diversity Set, profiling panel (AID 1166).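 Further: cells grown under basal conditions without added stimulus; test concentration not given here.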 Conditions: RPMI8226 myeloma viability, higher = more signal.
The nature of assay [6]: JC-1 mitochondrial signal, unstimulated HepG2 cells – cell-based, JC-1 fluorescence, 24 h, 100 nL compound, profiling panel (AID 1167). Further: test concentration not given here. The note with it: HepG2 mitochondrial potential, higher = more signal.
Assay [7] is described as follows: JC-1 mitochondrial signal, unstimulated adipocytes – cell-based, JC-1 fluorescence, 3T3-L1 adipocytes, 24 h, 100 nL compound, profiling panel (AID 1168). Further: test concentration not given here. Conditions: JC-1 mitochondrial fluorescence, higher = more signal, called active from +8 up or from −8 down.
The nature of assay [8]: JC-1 mitochondrial signal, unstimulated myeloma cells – cell-based, JC-1 fluorescence, RPMI8226, 24 h, 100 nL compound, profiling panel (AID 1169). Further: test concentration not given here. The note with it: JC-1 mitochondrial potential fluorescence, higher = more signal.
Assay [9] is described as follows: JC-1 mitochondrial signal, unstimulated MM1S myeloma – cell-based, JC-1 fluorescence, 24 h, 100 nL compound, profiling panel (AID 1170). Further: test concentration not given here. Conditions: MM1S mitochondrial potential, higher = more signal.
A short description of assay [10]: resazurin metabolic signal in A549 cells – cell-based, resazurin fluorescence, 24 h, PK04 Diversity Set, profiling panel (AID 1171). Further: test concentration not given here. The note with it: A549 viability, higher = more signal, called active from +8 up or from −8 down.
The nature of assay [11]: resazurin metabolic signal in HepG2 cells – cell-based, resazurin fluorescence, 24 h, PK04 Diversity Set, profiling panel (AID 1172). Further: test concentration not given here. Conditions: HepG2 viability, higher = more signal.
The nature of assay [12]: budding yeast growth changes without added modifier – OD600, strain BY4716, 24 h, basal condition, primary screen (AID 1173). The note with it: S. cerevisiae BY4716 growth, OD600, 24 h; higher = more signal, called active from +8 up or from −8 down.
A short description of assay [13]: viability profiling in MM1S myeloma cells – cell-based, resazurin fluorescence, basal, 24 h, PK04 Diversity Set, profiling panel (AID 1174). Further: test concentration not given here. Conditions: higher = more signal, called active from +8 up or from −8 down.
The target of assay [14] is Dihydroorotate dehydrogenase (quinone), mitochondrial (Plasmodium falciparum (isolate 3D7)) (UniProt Q08210). Kind of assay: inhibition of P. falciparum DHODH – biochemical, C-terminal His tag, absorbance 600 nm, primary screen (AID 1175).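 Further: recombinant parasite enzyme with a five histidine tag at its C terminus; test concentration not given here.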 Conditions: PfDHODH enzyme, DCIP absorbance 600 nm; higher = more signal, called active from +8 up or from −8 down.
Dihydroorotate dehydrogenase (quinone), mitochondrial (Plasmodium falciparum (isolate 3D7)), sequence (Q08210 whole entry, looked up): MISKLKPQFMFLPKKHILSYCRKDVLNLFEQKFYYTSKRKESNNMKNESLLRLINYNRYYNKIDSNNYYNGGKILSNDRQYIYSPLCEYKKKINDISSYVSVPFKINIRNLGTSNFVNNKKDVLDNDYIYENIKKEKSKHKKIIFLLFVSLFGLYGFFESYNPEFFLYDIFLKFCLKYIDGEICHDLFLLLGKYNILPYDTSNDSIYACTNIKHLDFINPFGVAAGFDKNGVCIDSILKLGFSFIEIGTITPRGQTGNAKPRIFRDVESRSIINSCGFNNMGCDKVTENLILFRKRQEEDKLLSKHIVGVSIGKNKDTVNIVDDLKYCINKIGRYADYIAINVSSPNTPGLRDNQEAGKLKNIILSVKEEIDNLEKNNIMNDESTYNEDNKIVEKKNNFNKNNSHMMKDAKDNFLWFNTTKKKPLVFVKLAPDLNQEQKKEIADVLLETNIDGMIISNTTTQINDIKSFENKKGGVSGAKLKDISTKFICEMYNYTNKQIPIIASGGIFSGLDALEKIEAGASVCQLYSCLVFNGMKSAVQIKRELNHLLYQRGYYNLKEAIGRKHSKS
A short description of assay [15]: inhibition of PAO1 biofilm formation – strain PAO1, LB-PBS medium, absorbance 600 nm, primary screen (AID 1176). Further: test concentration not given here. The note with it: P. aeruginosa PAO1 growth/biofilm, A600, 12 h; higher = more signal.
Assay [16] is described as follows: growth modulation of vineyard yeast isolate – strain RM11-1a, OD600, basal, 24 h, primary screen (AID 1177).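 Further: cultures grown under basal conditions with no added stressor; test concentration not given here.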 Conditions: S. cerevisiae RM11-1a growth, OD600, 24 h; higher = more signal, called active from +8 up or from −8 down.
Assay [17] is described as follows: growth of efflux-deficient E. coli DRC39 – strain DRC39, OD650, 24 h, E. coli filamentation inducers, primary screen (AID 1178).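 Further: growth measured as culture turbidity by optical density at 650 nm; test concentration not given here.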 The note with it: E. coli DRC39 acrAB, higher = more signal, called active from +8 up or from −8 down.
Assay [18] is described as follows: growth of efflux-deficient E. coli DRC39 – strain DRC39, OD650, 48 h, E. coli filamentation inducers, primary screen (AID 1179).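 Further: screen aims at cell division blockers that make cells filament.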 The note with it: E. coli DRC39 delta-acrAB growth, higher = more signal, called active from +8 up or from −8 down.
A short description of assay [19]: viability profiling in RPMI8226 myeloma cells – cell-based, resazurin fluorescence, basal, 24 h, PK04 Diversity Set, profiling panel (AID 1180).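 Further: RPMI8826 multiple myeloma cell line at 5000 cells per well; test concentration not given here.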 The note with it: higher = more signal. A general note: Resazurin is reduced to fluorescent resorufin, in cell work by metabolically active cells.
The target in assay [20] is E3 ubiquitin-protein ligase XIAP (Homo sapiens) (UniProt P98170). As to the kind of experiment: small molecules binding XIAP protein – biophysical, small-molecule microarray, fluorescence 635 nm, primary screen (AID 1181).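 Further: score merges 667 nm emission and signal to noise over triplicate slides.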 The note with it: higher = more signal.
E3 ubiquitin-protein ligase XIAP (Homo sapiens), sequence (P98170 whole entry, looked up): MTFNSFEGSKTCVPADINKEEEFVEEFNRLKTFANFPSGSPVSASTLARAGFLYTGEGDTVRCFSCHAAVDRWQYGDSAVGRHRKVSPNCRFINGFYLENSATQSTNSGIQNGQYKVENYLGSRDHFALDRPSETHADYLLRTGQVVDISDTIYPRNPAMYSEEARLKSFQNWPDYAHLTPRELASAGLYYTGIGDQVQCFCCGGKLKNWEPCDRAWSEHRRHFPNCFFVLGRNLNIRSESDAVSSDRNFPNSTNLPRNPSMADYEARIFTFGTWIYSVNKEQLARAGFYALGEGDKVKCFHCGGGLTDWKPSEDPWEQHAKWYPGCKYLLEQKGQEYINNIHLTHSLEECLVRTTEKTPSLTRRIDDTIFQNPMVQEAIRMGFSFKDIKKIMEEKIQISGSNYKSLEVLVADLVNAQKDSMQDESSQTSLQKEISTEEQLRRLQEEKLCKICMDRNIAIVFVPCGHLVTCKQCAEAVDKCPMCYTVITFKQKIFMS

Calls of active or inactive are those of the source. Unless noted, how the calls were made is not given here.

As to `C=C(CCCC)/C(=C/C[C@@H](OC(=O)c1ccncc1)c1ccc(CO)o1)c1cnc2ccccc2c1`, the z-score in assay [1] is 1.18; in assay [2] it was 0.282; in assay [3] it was -0.284; in assay [4] it was -2.48; in assay [5], -1.18; in assay [6] it was -0.526. For the same molecule, the z-score in [7] is -0.586 (inactive); in assay [8] it was -0.287; in assay [9] it was 1; in assay [10], -0.0271 (inactive); in [11] it was -0.0346; in assay [12], -1.95 (inactive). Also, the z-score in [13] is 0.82 (inactive); in [15] it was 0.154 (inactive); in [16], -0.27 (inactive); in [17], 0.698 (inactive); in assay [18], 0.29 (inactive); in [19] it was 0.501. In addition, the composite z-score in assay [14] is -7.54 (inactive); in [20] it was 0.451.

`C=CCC(OC(C)=O)[C@@H]1[C@@H](N(Cc2cccc3ccccc23)C(=O)c2ccc(C)cc2)c2cc(OCCCO)ccc2N1C(=O)c1ccc(-c2ccccc2)cc1` (stereo not given in full): the z-score in assay [1] was 1.1; in assay [2] it was 0.719; in [3], 1.47; in assay [4], 1.07; in [5], 0.783; in [6] it was 3.02. In addition, the z-score in assay [7] is -0.0453 (inactive); in assay [8], 0.456; in [9], -0.848; in [10], 0.417 (inactive); in [11], 0.335; in [12], -0.93 (inactive). Also, the z-score was 1.01 (inactive) in [13]; -0.0178 (inactive) in [15]; -1.51 (inactive) in assay [16]; 0.611 (inactive) in [17]; 0.861 (inactive) in assay [18]; 0.734 in [19]. The composite z-score in assay [14] was -2 (inactive); in [20] it was 0.146.

Consider `COCCOC(=O)N1C(=O)[C@@]2(c3cc(C#CC4=CCCCC4)ccc31)[C@H](C(=O)NC[C@H](O)c1ccccc1)[C@H]1C(=O)O[C@H](c3ccccc3)[C@H](c3ccccc3)N1[C@@H]2c1ccc(OCCO)cc1`, for which the z-score is -0.602 in assay [1]; -0.39 in [2]; -0.199 in assay [3]; -1.89 in [4]; -1.63 in assay [5]; -1.92 in assay [6]. Further, the z-score in [7] is 0.449 (inactive); in assay [8], -0.704; in [9], -1.65; in assay [10], -0.355 (inactive); in assay [11], 0.604; in assay [12], 1.61 (inactive). Further, the z-score in [13] was -1.68 (inactive); in assay [15], 2.83 (inactive); in assay [16] it was 2.7 (inactive); in [17] it was -0.276 (inactive); in assay [18] it was 0.0077 (inactive); in [19], -1.44. Also, the composite z-score in [14] was -0.773 (inactive); in assay [20], -0.26.

Take `N#Cc1ccc(NN2C(C(O)c3ccc(I)cc3)C=CC3C(=O)N(c4ccccc4)C(=O)C32)cc1` (stereo not given): the z-score was -0.668 in assay [1]; -0.392 in [2]; 0.0254 in assay [3]; -1.03 in [4]; -0.251 in assay [5]; -0.895 in assay [6]. For the same molecule, the z-score in assay [7] is 0.641 (inactive); in assay [8], -0.586; in assay [9], -0.263; in assay [10], -0.383 (inactive); in assay [11], -1.59; in assay [12], 0.179 (inactive). Also, the z-score in assay [13] was -1.34 (inactive); in assay [15], 0.944 (inactive); in assay [16] it was 0.62 (inactive); in assay [17], -0.904 (inactive); in assay [18], -0.397 (inactive); in assay [19], -0.328. Also, the composite z-score was -0.165 (inactive) in assay [14] and -0.256 in [20].

For the molecule `C#CCNC(/C=C/c1ccccc1)CO` (stereo not given), the z-score in assay [1] was -0.165; in [2] it was -0.239; in assay [3] it was -0.624; in assay [4] it was -0.295; in [5], -0.987; in assay [6] it was -1.02. For the same molecule, the z-score is 0.308 (inactive) in assay [7]; 0.38 in [8]; -0.323 in assay [9]; 0.234 (inactive) in assay [10]; -0.316 in assay [11]; 0.668 (inactive) in [12]. Besides, the z-score was -0.498 (inactive) in assay [13]; 0.449 (inactive) in [15]; 1.62 (inactive) in assay [16]; 0.238 (inactive) in [17]; 0.188 (inactive) in [18]; -0.153 in assay [19]. Moreover, the values for the composite z-score in [14] and in assay [20] were 0.657 (inactive) and 0.0338, respectively.

For the molecule `O=C(NCC(F)(F)F)[C@@H]1c2ccccc2C(=O)N(Cc2ccccc2Cl)[C@H]1c1ccc(CO)cc1`, the z-score in assay [1] is 1.25; in assay [2], -0.0448; in [3], 0.343; in assay [4] it was 0.189; in [5], -0.317; in assay [6], 1.48. Moreover, the z-score in assay [7] was -0.198 (inactive); in [8], -0.65; in assay [9], 0.499; in [10], 1.26 (inactive); in assay [11], 0.519; in [12], -0.331 (inactive). Besides, the z-score in assay [13] is 0.403 (inactive); in [15], 0.277 (inactive); in assay [16], -0.562 (inactive); in assay [17], 0.113 (inactive); in assay [18] it was 0.183 (inactive); in assay [19], 0.641. In addition, the composite z-score is -0.731 (inactive) in assay [14] and 0.282 in [20].

`COC(=O)Cn1c(C(=O)N2CCCC2)cc2c1C[C@H]1CN(C(=O)c3ccccc3)[C@@](Cc3ccccc3)(C(=O)OC)[C@@H]21`: the z-score in assay [1] is -0.162; in assay [2], 0.0052; in assay [3], 0.513; in assay [4], 0.875; in assay [5], -0.256; in assay [6], 0.876. In addition, the z-score in assay [7] was 0.385 (inactive); in assay [8], -0.0618; in [9], -1.25; in assay [10], 0.359 (inactive); in assay [11], -0.103; in assay [12], 1.37 (inactive). Besides, the z-score is -0.694 (inactive) in [13]; 0.619 (inactive) in [15]; 0.965 (inactive) in assay [16]; -0.244 (inactive) in assay [17]; 0.172 (inactive) in [18]; -1.34 in assay [19]. Moreover, the values for the composite z-score in [14] and in assay [20] were 0.0393 (inactive) and 0.107, respectively.

As to `O=C1O[C@H](c2ccccc2)[C@H](c2ccccc2)N2[C@H]1[C@@H](C(=O)NC[C@H](O)c1ccccc1)[C@]1(C(=O)Nc3ccc(C#CC4=CCCCC4)cc31)[C@H]2c1ccc(OCCO)cc1`, the z-score in assay [1] was 0.0545; in assay [2] it was -0.405; in assay [3], -0.674; in assay [4], -1.24; in [5], -2.29; in assay [6], -2.36. For the same molecule, the z-score in [7] is 1.27 (inactive); in assay [8], -1.34; in [9] it was -1.52; in [10] it was -0.527 (inactive); in [11], 0.0374; in assay [12], 1.17 (inactive). Moreover, the z-score is -2 (inactive) in assay [13]; 2.05 (inactive) in assay [15]; 3.28 (inactive) in [16]; -0.227 (inactive) in assay [17]; 0.262 (inactive) in [18]; -3.18 in assay [19]. In addition, the composite z-score in assay [14] was -0.186 (inactive); in assay [20], -0.316.

For `CC(C)[Si](OCC[C@H]1O[C@]2(C(=O)N(Cc3ccccc3)c3ccccc32)[C@@H](C)[C@@H]1[Si](C)(C)O)(C(C)C)C(C)C`, the z-score in [1] is -0.287; in assay [2], 1.13; in assay [3] it was 0.35; in assay [4], -0.64; in [5], -1.31; in assay [6], 0.444. Moreover, the z-score in assay [7] is 0.578 (inactive); in assay [8] it was -0.82; in assay [9], -1.51; in [10], -1.46 (inactive); in [11] it was -0.563; in [12], -0.113 (inactive). Further, the z-score in [13] is 0.115 (inactive); in assay [15], -0.66 (inactive); in assay [16], 1.11 (inactive); in [17] it was -0.297 (inactive); in assay [18], -0.837 (inactive); in [19], 0.261. For the same molecule, the composite z-score was 0.766 (inactive) in assay [14] and -0.142 in assay [20].

The values are drawn from PubChem BioAssay.
